The values below come from PubChem BioAssay (NCATS).

Results filed as inconclusive are left out. Calls of active or inactive are those of the source. The call rests on the fitted dose curve; in most records, active means well fitted curve in the direction sought with a large enough effect; inconclusive means small, poorly fitted or top-dose-only effect, or another doubt; inactive means no such curve, though single readings can be large; an effect the other way counts as inactive or inconclusive.
Potency means the concentration at half of the fitted maximal effect.

Sequence of ATP-dependent 6-phosphofructokinase (Trypanosoma brucei brucei) (O15648 whole entry, looked up): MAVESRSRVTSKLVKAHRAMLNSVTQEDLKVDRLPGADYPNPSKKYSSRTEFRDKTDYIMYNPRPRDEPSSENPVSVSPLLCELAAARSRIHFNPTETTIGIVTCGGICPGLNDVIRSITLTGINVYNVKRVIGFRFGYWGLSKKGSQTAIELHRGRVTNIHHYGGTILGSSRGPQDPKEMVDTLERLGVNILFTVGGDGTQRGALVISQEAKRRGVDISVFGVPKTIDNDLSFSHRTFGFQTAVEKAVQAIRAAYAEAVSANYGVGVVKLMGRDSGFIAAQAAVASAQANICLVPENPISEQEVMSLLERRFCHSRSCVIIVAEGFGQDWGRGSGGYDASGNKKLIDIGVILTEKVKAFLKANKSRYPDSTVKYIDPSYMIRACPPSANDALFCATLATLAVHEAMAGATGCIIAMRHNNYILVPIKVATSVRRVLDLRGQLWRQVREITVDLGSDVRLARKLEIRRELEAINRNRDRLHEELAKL

One assay concerns the target ATP-dependent 6-phosphofructokinase (Trypanosoma brucei brucei) (UniProt O15648). The assay can be described thus: qHTS Validation Assay to Find Inhibitors of T. brucei phosphofructokinase (AID 485368).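 On activity change, negative = inhibition: 0% = full PFK enzyme control and -100% = wells without enzyme.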 The settings on record: T. brucei PFK enzyme assay, qHTS 7-point titration; series mostly up to 57.5 µM; activity change, negative = inhibition: at the top concentration. The method, boiled down: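 Enzyme reaction in triethanolamine buffer pH 8.0 with 5 mM MgCl2, 0.01% Tween20 and 0.1% BSA; PFK 1.25 nM, F6P 0.5 mM, ATP 0.1 mM, 45 min RT. ADP quantified by ADP-Glo.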
On the technique in general: qHTS replaces the single test concentration by a dilution series.
As to `Clc1ccc(N2CCN(Cc3cc4ccccn4n3)CC2)cc1`, the result was inactive.
Regarding `NC(=S)c1ccc[n+]([C@@H]2O[C@@H](COP(=O)([O-])OP(=O)(O)OC[C@H]3O[C@@H](n4cnc5c(N)ncnc54)[C@H](OP(=O)(O)O)[C@@H]3O)C(O)C2O)c1` (some centres not stated), the “activity change, negative = inhibition” value was -18% (inactive).
Turning to `CSc1ccccc1N1CCN(CCCCCC(=O)NC2CCCc3ccccc32)CC1` (configuration not stated), the result was inactive.
In the case of `NC[C@H]1O[C@@H](n2cnc3c(N)ncnc32)[C@H](O)[C@@H]1O`, the “activity change, negative = inhibition” value was 14.4% (inactive).
As for `OCC1O[C@H]([S-])[C@H](O)[C@@H](O)[C@@H]1O.[Au+]` (some centres not stated), the Potency is 2.69 µM (active).
On to `CO/N=C(\C(=O)N[C@@H]1C(=O)N2C(C(=O)O)=C(COC(C)=O)CS[C@H]12)c1csc(N)n1`, for which the Potency is 8.49 µM (active).
As for `CCC1C(=O)OCC1Cc1cncn1C` (configuration not stated), the outcome was inactive.
With `COc1ccc(NC(=O)/C=C/c2ccc(Cl)cc2)cc1`, the result was inactive.
As for `NC(=S)NCCC[C@H](N)C(=O)O`, the Potency was 19 µM (active).
Turning to `COc1cc(SC)ccc1C(=O)N1CCC(Cc2ccccc2)CC1`, the result was inactive.
Regarding `O=C1NC(=O)/C(=C/c2ccc3nccnc3c2)S1`, the result was inactive.
Take `Nc1ncnc2c1ncn2[C@@H]1O[C@H](COP(=O)(O)CP(=O)(O)OP(=O)(O)O)[C@@H](O)[C@H]1O`: the call was inactive.
As to `CN1CCc2cccc3c2C1Cc1ccc(O)c(O)c1-3` (configuration not stated), the Potency was 12 µM (active).
In the case of `CN1C2CC(OC(=O)[C@H](CO)c3ccccc3)CC1C1OC12` (some centres not stated), the outcome was inactive.

Tested on in the next assay: not listed separately
The assay is described as follows: Quantitative high throughput screen for delayed death inhibitors of the malarial parasite plastid, 96 hour incubation (AID 488745). Further: nearly all actives have a fitted effect of over 70% in size. On activity change, negative = inhibition: on the % scale 0 is the no-effect control and ±100 the full control effect. The settings on record: Plasmodium falciparum growth; series mostly up to 28.7 µM; activity change, negative = inhibition: at the top concentration. The method, boiled down:
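Luciferase-expressing P. falciparum in erythrocytes (2% hematocrit, 0.1% parasitemia) incubated with compound for 96 h at 37 C, 5% CO2, in RPMI 1640 with 0.5% Albumax. Growth inhibition read as decreased luminescence.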
Turning to `Ic1ccc(N2CCN(Cc3c[nH]c4ncccc34)CC2)cc1`, the “activity change, negative = inhibition” value was -18.8% (inactive).
Turning to `O=C(c1cc(O)c(O)c([N+](=O)[O-])c1)c1ccccc1F`, the “activity change, negative = inhibition” value was -3.12% (inactive).
As to `c1cnc2c(c1)ccc1cccnc12`, the Potency was 1.85 µM (active).
Turning to `CCCCCCCCCCCCCCCC(=O)NCC(COP(=O)([O-])OCC[N+](C)(C)C)OCC` (configuration not stated), the “activity change, negative = inhibition” value is 1.64% (inactive).

Tested on in the next assay: not listed separately
The assay is described as follows: Quantitative high throughput screen for delayed death inhibitors of the malarial parasite plastid, 48 hour incubation (AID 488752). Further: nearly all actives have a fitted effect of over 65% in size. On activity change, negative = inhibition: on the % scale 0 is the no-effect control and ±100 the full control effect. The conditions noted are these: Plasmodium falciparum growth; series mostly up to 28.7 µM; activity change, negative = inhibition: at the top concentration. The method, boiled down:
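Erythrocytes infected with firefly luciferase-expressing P. falciparum (2% hematocrit, 0.1% parasitemia) cultured with compound for 48 h at 37 C, 5% CO2, in RPMI 1640/0.5% Albumax. Growth inhibition read as loss of luminescence.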
Take `Ic1ccc(N2CCN(Cc3c[nH]c4ncccc34)CC2)cc1`: the “activity change, negative = inhibition” value is -9.6% (inactive).
Consider `O=C(c1cc(O)c(O)c([N+](=O)[O-])c1)c1ccccc1F`, for which the “activity change, negative = inhibition” value was -0.807% (inactive).
`c1cnc2c(c1)ccc1cccnc12`: the Potency is 2.94 µM (active).
`CCCCCCCCCCCCCCCC(=O)NCC(COP(=O)([O-])OCC[N+](C)(C)C)OCC` (configuration not stated): the “activity change, negative = inhibition” value is 21.8% (inactive).
